Source: PubChem (National Center for Advancing Translational Sciences (NCATS))
The list is not random: actives were taken first. Their share in the collection is about 7.9%.
Marburg entry inh: inhibitors of Marburg virus binding or cell entry; Potency, µM (series often up to 37.8 µM), usual class: inhibitors; Marburg virus pseudotyped entry inhibition, cell reporter; AID 540276; 1.8% of 300,000 active; calls by dose curve; tested in HEK293 cells
HCV inhibitor: HCV inhibition | Huh7.5.1 HCVcc-Cre infection, luciferase reporter, 44 h | Potency, µM (top dose mostly 41.8 µM), hits mostly inhibitors | 3.4% of 340,000 active | AID 651820; active = well fitted inhibition curve with a large enough effect; inconclusive = small, poorly fitted or top-dose-only effect, or another doubt; inactive = no such curve, though single readings can be large or run the other way
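Seed cells (1,000/well) for 4 h; treat with compound and infect with HCVcc-Cre, moi about 0.5. Incubate 44 h, then detect luciferase activity.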
Lassa entry inh: Lassa virus entry inhibition | Lassa virus pseudotype entry inhibition, cell reporter | Potency, µM (titrated, usually from 37.9 µM), actives largely listed as inhibitors | 1.2% of 300,000 active; calls by dose curve; tested in HEK293 cells; also: nearly all actives have a fitted effect of over 50% in size
HCMV antiviral: blocks human cytomegalovirus replication; HFF cells, HCMV-luciferase reporter, 72 h; stronger effect = lower value; activity change, negative = inhibition, % at 57.5 µM; 4.5% of 410,000 active; AID 1259415; in the data active = activity change below about -60%; inconclusive = no clear call, values can overlap the other calls; inactive = above about -39%
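Cell-based, HFFs, 1000 cells/well, 16 h 37C; cpds in DMSO + HCMV-luc, MOI 1 PFU/cell; 72 h 37C; OneGlo luminescence after 5 min RT; norm. to buffer vs Salinomycin 10uM.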
FMDV antiviral: antivirals against foot and mouth disease virus | FMDV antiviral cell-based qHTS | Potency, µM (titrated, usually from 57.9 µM), actives largely listed as inhibitors | 1.2% of 410,000 active | AID 1159524; calls by dose curve; tested in HEK293T cells; also: read-out not given here; nearly all actives have a fitted effect of over 45% in size
Hits are given with their value; ! = not active in a repeat; [ ] = another dose, or the depositor's remark.

CC[C@@]1(C(=O)OC)N[C@H](CN(C)C(=O)Nc2ccccc2)[C@@H]2C(=O)N(C)C(=O)[C@@H]21 was read as HCV inhibitor inactive, HCMV antiviral inactive and FMDV antiviral 4.47µM.
For CCOc1ccc(CNc2cc(C)nc3nc(-c4cccc(C)c4)nn23)cc1OC the results were Lassa entry inh inactive, HCMV antiviral inactive and FMDV antiviral inactive.
For Cc1ccccc1-n1c(SCC(=O)NC(N)=O)nc2sc(-c3ccccc3)cc2c1=O the results were Marburg entry inh inconclusive, HCV inhibitor inconclusive, Lassa entry inh inactive, HCMV antiviral -71 and FMDV antiviral inactive.
Cc1c(C(=O)NCC2COCCO2)cnn1-c1ncc2c(n1)-c1ccccc1CC2 (centres undefined) was read as FMDV antiviral inactive.
Screening CCOc1cccc2sc(N(Cc3cccnc3)C(=O)C3CCCCC3)nc12 returned Lassa entry inh inactive, HCMV antiviral active and FMDV antiviral inactive.
CCOc1ccc(/C=N/n2c(SC)nnc(C(C)(C)C)c2=O)cc1 was read as Marburg entry inh inactive, HCV inhibitor inactive, Lassa entry inh 10µM, HCMV antiviral inactive and FMDV antiviral inactive.
Cc1ccc(C2=Nc3ccccc3N(CC(=O)Nc3ccccc3F)C(=O)C2)cc1C was read as Lassa entry inh inconclusive, HCMV antiviral inactive and FMDV antiviral inactive.
For CCOc1ccc(CSC2=NCCN2)cc1Cl the results were Marburg entry inh 15µM, HCV inhibitor inconclusive, Lassa entry inh inconclusive, HCMV antiviral inactive and FMDV antiviral inactive.
For CC1=NS(=O)(=O)c2cc(Cl)ccc2N1 the results were Marburg entry inh 13µM!, HCV inhibitor inactive[8.37 µM], Lassa entry inh inconclusive, HCMV antiviral inactive and FMDV antiviral inactive.
`CCOc1ccc(N(CC(=O)NC2CC3CCC2C3)S(=O)(=O)c2ccc(C)cc2)cc1` (centres undefined) gave HCV inhibitor 6.3µM, HCMV antiviral inactive and FMDV antiviral inactive.
O=C(O)Cc1ccc(NC(=O)c2ccc(NC(=O)c3ccco3)cc2)cc1 was read as Marburg entry inh inactive, HCV inhibitor inactive, Lassa entry inh inactive, HCMV antiviral inactive and FMDV antiviral inactive.
For CCOC(=O)Cc1ccc(NC(=O)c2ccc(C(C)(C)C)cc2)cc1 the results were Marburg entry inh 13µM, HCV inhibitor 7.1µM, Lassa entry inh 13µM, HCMV antiviral -88 and FMDV antiviral 18µM.
`COCCN(C(=O)c1ccccc1)c1nc(-c2ccc(OC)cc2)cs1` gave HCV inhibitor inactive, HCMV antiviral inactive and FMDV antiviral inactive.
For COc1ccc(NC(=O)c2cc(-c3cc(OC)c(OC)c(OC)c3)nc3ccccc23)cc1OC the results were Marburg entry inh inconclusive, HCV inhibitor inconclusive, Lassa entry inh inconclusive, HCMV antiviral inactive and FMDV antiviral inactive.
For CC(=O)N1CCN(Cc2cc(=O)oc3cc(C)cc(C)c23)CC1 the results were HCMV antiviral inactive and FMDV antiviral inactive.
`O=C(NCCNC(=O)c1cc(OCC(F)(F)F)ccc1OCC(F)(F)F)Nc1cccc(C(F)(F)F)c1` gave Marburg entry inh inconclusive, HCV inhibitor inconclusive, Lassa entry inh inconclusive, HCMV antiviral inactive and FMDV antiviral inactive.
`O=C(CCN1C(=O)/C(=C\c2ccccc2F)SC1=S)N1CCCCC1` gave HCV inhibitor inactive, HCMV antiviral inactive and FMDV antiviral inactive.
CC1=NN(c2ccccc2)C(=O)C1C(=O)c1ccccc1 (centres undefined) was read as Marburg entry inh inconclusive, HCV inhibitor inactive, Lassa entry inh inconclusive, HCMV antiviral inactive and FMDV antiviral inactive.
O=C(O)C1(O)CC(O)C(O)C(O)C1 (centres undefined) was read as FMDV antiviral inactive.
Screening CC(=O)c1ccc(F)c(-c2cc(C)cc3c2OC(CNC(=O)c2csc(C)n2)C3)c1 (centres undefined) returned FMDV antiviral inactive.
CSc1ccc(CCNC(=O)c2cc3cc(S(=O)(=O)N4CCCCC4)ccc3n2C)cc1 was read as Lassa entry inh inactive, HCMV antiviral -66.8 and FMDV antiviral inconclusive.
For COc1ccc(-c2cc(C(F)(F)F)nc(NCc3ccco3)n2)cc1OC the results were Marburg entry inh inactive, HCV inhibitor inconclusive, Lassa entry inh inactive and FMDV antiviral inactive.
Screening CCOC(=O)c1c(C)[nH]c(C)c1C(=O)COC(=O)c1ccc(Cl)c(S(=O)(=O)NCc2ccccc2)c1 returned Marburg entry inh inactive, HCV inhibitor 7.08µM, Lassa entry inh inactive, HCMV antiviral inactive and FMDV antiviral inconclusive.
`COCC1CCCN(C(=O)c2cc(COc3cccc4cccnc34)on2)C1` (centres undefined) gave Marburg entry inh inconclusive, HCV inhibitor inconclusive, Lassa entry inh inactive, HCMV antiviral inactive and FMDV antiviral inactive.
`CCn1c(COc2cccc(C)c2C)nnc1SCC(=O)N1CCN(c2ccc(OC)cc2)CC1` gave Marburg entry inh inactive, HCV inhibitor inconclusive, Lassa entry inh inconclusive, HCMV antiviral -97 and FMDV antiviral inconclusive.
O=C(NCc1ccccn1)c1cnn(-c2nccc(-c3cccs3)n2)c1C1CC1 was read as FMDV antiviral inactive.
COC(=O)Cc1ccc(NC(=O)c2ccc(NC(=O)c3ccco3)cc2)cc1 was read as Marburg entry inh inconclusive, HCV inhibitor inconclusive, Lassa entry inh inactive, HCMV antiviral -83 and FMDV antiviral inactive.
Screening Cc1cccc(C)c1NC(=O)c1nc(S(=O)(=O)Cc2ccccc2)ncc1Cl returned Marburg entry inh 11µM, HCV inhibitor inconclusive, Lassa entry inh inconclusive, HCMV antiviral -100 and FMDV antiviral 28µM.
Screening CCN1C(=O)[C@H]2[C@@H](c3ccc(OC)cc3)N[C@]3(CCCN(Cc4ccc(OC)cc4)C3=O)[C@H]2C1=O returned HCMV antiviral inactive and FMDV antiviral inactive.
`CCCOc1cc(C)nc(-c2ccccc2O)n1` gave Marburg entry inh inactive, HCV inhibitor inactive, Lassa entry inh inactive, HCMV antiviral -64.7 and FMDV antiviral inactive.
For CC1=C([N+](=O)[O-])C(c2cccc(Br)c2)C2=C(N1)c1ccccc1C2=O (centres undefined) the results were Marburg entry inh 1.3µM, HCV inhibitor inconclusive, Lassa entry inh inconclusive, HCMV antiviral -89.7 and FMDV antiviral inconclusive.
`CCC/C=C1/CCCOC(C(=O)NCc2ccccc2)(C(F)(F)F)C1` (centres undefined) gave HCV inhibitor 0.891µM, HCMV antiviral inactive and FMDV antiviral inactive.
`O=C(Nc1nc2cc3c(cc2s1)OCCO3)c1ccco1` gave Marburg entry inh 0.79µM, HCV inhibitor inconclusive, Lassa entry inh 0.79µM, HCMV antiviral -92 and FMDV antiviral inconclusive.
Screening Cn1cc(C(=O)NCCc2ccc(Cl)cc2)c(=O)c2cc(S(=O)(=O)N3CCOCC3)ccc21 returned Marburg entry inh inactive, Lassa entry inh inactive, HCMV antiviral inactive and FMDV antiviral inactive.
Cn1nnnc1Sc1ccc([N+](=O)[O-])cc1Cl was read as Marburg entry inh inconclusive, HCV inhibitor inactive, Lassa entry inh inactive, HCMV antiviral inconclusive and FMDV antiviral inactive.
For CCN(CC(=O)Nc1ccc(NC(C)=O)cc1)C(=O)c1oc2c(ccc3ccccc32)c1C the results were Marburg entry inh inactive, HCV inhibitor inactive, Lassa entry inh inactive, HCMV antiviral -74 and FMDV antiviral inactive.
Screening COc1cc(OCc2ccccc2)c(OC)c(OCc2ccccc2)c1 returned Marburg entry inh inconclusive, HCV inhibitor 10µM, Lassa entry inh inactive, HCMV antiviral inactive and FMDV antiviral inactive.
`COc1cc(C2c3c(n[nH]c3C)C(=O)N2c2ccc(Br)cc2)ccc1O` (centres undefined) gave Marburg entry inh inactive, HCV inhibitor inconclusive, Lassa entry inh inactive, HCMV antiviral inactive and FMDV antiviral inactive.
